The panel holds about 83,000 compounds, 20% with a hit somewhere; the sample as a whole holds those more often.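 Negative percent growth values reflect cell death: -40 means 40% of the cells present at the start died, and -100 means all died.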 Unmarked numbers belong to inactive results. The source made the active and inactive calls. Rule for the calls: active = growth percent below 10; inactive = the rest.

Common to all, as to test: NCI-60 one-dose screen, 48 h (100 = growth as untreated, 0 = no growth, -100 = all killed)
Holding throughout (details): 10 µM unless noted

Experiment [1] concerns SR leukemia.
In experiment [2] the test system is RPMI-8226 leukemia.
Experiment [3] has as its system OVCAR-8 ovarian.
The test system of experiment [4] is OVCAR-5 ovarian.
The test system of experiment [5] is OVCAR-4 ovarian.
Experiment [6] relates to SK-OV-3 ovarian.
For experiment [7], the system named is IGROV1 ovarian.
In experiment [8] the test system is OVCAR-3 ovarian.
The test system of experiment [9] is NCI/ADR-RES ovarian.
Experiment [10] deals with T-47D breast.
Experiment [11] concerns BT-549 breast.
Experiment [12] deals with MDA-MB-435 melanoma.
Experiment [13] relates to SW-620 colon.
The subject of experiment [14] is MCF7 breast.
Experiment [15] has as its system HCT-116 colon.
For experiment [16], the system named is HCC-2998 colon.
Experiment [17] has as its system KM12 colon.
Experiment [18] relates to HS 578T breast.

For `CCCCNC(=O)NS(=O)(=O)c1ccc(N2N=C(c3cc(C)ccc3C)CC2c2cc(OC)c(OC)c(OC)c2)cc1` (stereo not drawn), the growth in experiment [1] was 12.7%; in experiment [2], 28.3%; in [3], 53.2%; in experiment [4], 95.9%; in experiment [5] it was 77.7%; in experiment [6], 68%. The growth is 41.4% in experiment [7]; 53.3% in experiment [8]; 30.3% in experiment [9]; 38.4% in experiment [10]; 20.6% in [11]; -46.2% (active) in experiment [12]. The growth was 66.6% in experiment [13]; 24.4% in [14]; 32.3% in experiment [15]; -1.57% (active) in [16]; 46.1% in [17].

For `c1c2c(cc3c1OCO3)Cc1cc3c(cc1Cc1cc4c(cc1C2)OCO4)OCO3`, the growth was 91.9% in experiment [1]; 111% in experiment [2]; 101% in [3]; 102% in experiment [4]; 98.3% in [5]; 101% in experiment [6]. The growth in experiment [7] is 104%; in [8] it was 123%; in experiment [18] it was 104%; in experiment [9], 113%; in experiment [10], 108%; in experiment [12] it was 105%. Moreover, the growth was 109% in experiment [13]; 90.8% in experiment [14]; 115% in experiment [15]; 112% in [16]; 126% in [17].

As for `COc1ccc(C(=O)c2sc3nc4c(c(C(F)(F)F)c3c2N)CN(C(C)=O)CC4)cc1OC`, the growth is 79.4% in experiment [1]; 57.1% in experiment [2]; 80.9% in experiment [3]; 89.3% in experiment [4]; 85.8% in [5]; 87.2% in experiment [6]. Besides, the growth in experiment [7] is 98.2%; in [8], 95.9%; in [18] it was 81.6%; in experiment [9], 84.7%; in experiment [11], 99.6%; in experiment [12] it was 99.7%. Also, the growth in experiment [13] was 100%; in [14] it was 83.4%; in [15] it was 89.3%; in experiment [16], 94.9%; in experiment [17], 97.6%.

For the molecule `COc1cc(C2CC(=O)c3c(C)nn(-c4nc5ccccc5[nH]4)c3C2)cc(OC)c1OC` (stereo not drawn), the growth was 87.7% in experiment [1]; 92.1% in experiment [2]; 25.7% in experiment [3]; 90.4% in experiment [4]; -35.4% (active) in experiment [5]; 17.9% in [6]. Also, the growth in [8] was 67.2%; in experiment [18], 43.1%; in experiment [9] it was 64.9%; in [10], 60%; in [11] it was 77.7%; in experiment [12], 99.8%. Besides, the growth in experiment [13] was 99.6%; in experiment [14], 76.4%; in experiment [15] it was 68.7%; in experiment [16], 82.4%; in [17], 102%.

Turning to `CC(C)[C@@H]1CC[C@]2(C(=O)NCCCCN=C(N)N)CC[C@]3(C)[C@H](CC[C@@H]4[C@@]5(C)CCC(=O)C(C)(C)[C@@H]5CC[C@]43C)[C@@H]12`, the growth was 33.6% in experiment [1]; 36.3% in [2]; 70.2% in [3]; 97.4% in experiment [4]; 84.3% in experiment [5]; 91.7% in experiment [6]. Also, the growth in [7] is 25.6%; in experiment [8], 55.4%; in [18] it was 73%; in experiment [10] it was 37.4%; in [11] it was 90.5%; in experiment [12] it was 56.2%. In addition, the growth in [13] was 71.3%; in [14], 33.5%; in experiment [15] it was 72.9%; in experiment [16], 53.7%; in experiment [17] it was 40.9%.

On to `CC1=C(NCCN2CCCC2)C(=O)c2c(OCc3ccc(C(F)(F)F)cc3)cccc2C1=O`, for which the growth was -15.7% (active) in experiment [1]; 29.7% in experiment [2]; 77% in experiment [3]; 90.1% in experiment [4]; 84.7% in experiment [5]; 95.6% in experiment [6]. Besides, the growth was 89.1% in [7]; 83.6% in [8]; 87.6% in experiment [18]; 87.5% in experiment [9]; 73.6% in experiment [10]; 70.9% in experiment [12]. Further, the growth in [13] is 83.5%; in experiment [14], 59.9%; in experiment [15], 33.9%; in experiment [16], 107%; in experiment [17] it was 85%.

Take `O=C1c2ccccc2-c2nccc3cc(Cl)nc1c23`: the growth in experiment [1] was -27.8% (active); in [2], 4.08% (active); in [3], 51.1%; in experiment [4], 96.5%; in experiment [5], -96.4% (active); in experiment [6], 97.5%. For the same molecule, the growth in experiment [7] is 0.315% (active); in experiment [8] it was -87.3% (active); in experiment [18] it was -7.62% (active); in [10], -52.5% (active); in experiment [11], 58.5%; in [12] it was -73.7% (active). In addition, the growth was -54% (active) in experiment [13]; -59.5% (active) in experiment [14]; -91% (active) in [15]; 101% in experiment [16]; 25.7% in [17].

In the case of `O=C([C@@H](COCc1ccccc1)N1C(=O)[C@@H](N2C(=O)OC[C@@H]2c2ccccc2)[C@H]1/C=C/c1ccccc1)N1CCC(CCN2CCCCC2)CC1`, the growth in [1] was 30.9%; in [2] it was 65.2%; in experiment [3] it was 98.6%; in experiment [4] it was 102%; in experiment [5], 86.8%; in experiment [6], 86.6%. Besides, the growth was 84.1% in [7]; 91.5% in experiment [8]; 90.8% in [18]; 95.4% in [9]; 77.2% in experiment [10]; 97.7% in experiment [12]. The growth is 98% in [13]; 74.9% in experiment [14]; 83.1% in [15]; 84% in experiment [16]; 97.1% in [17].

On to `COc1ccc2nc3cc(Cl)ccc3c(N3CCN(c4nccc(Nc5ccccc5)n4)CC3)c2c1`, for which the growth in experiment [1] was 26.9%; in experiment [2], 45.2%; in [3], 67.8%; in experiment [4], 99.5%; in [5], 50.8%; in experiment [6], 96.2%. Further, the growth in experiment [7] was 78.8%; in [8], 50.7%; in [18] it was 88.1%; in experiment [9], 69.9%; in experiment [10], 23.3%; in [12] it was 62%. The growth in experiment [13] is 59.7%; in [14], 24.3%; in experiment [15] it was 16.3%; in experiment [16], 87.6%; in experiment [17] it was 63.1%.

The values above are taken from PubChem BioAssay (NCI).
